The nature of assay [1]: Cell Viability - SK-N-SH (AID 435; calls by dose curve;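 further: potency means the concentration at half of the fitted maximal effect; compound exposure lasted 40 h at 37 °C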). The conditions noted are these: SK-N-SH neuroblastoma cell viability qHTS. The gist of the method:
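CellTiter-Glo ATP luminescence, 20 min RT read; cells pre-plated 5 hr, compound 40 hr at 37 °C, 1500 cells/well, complete medium. Normalized DMSO = 0, 100 uM tamoxifen = 100% inhibition; Hill-fit AC50.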

Assay [2] is described as follows: Cell Viability - NIH 3T3 (AID 541).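 Further: cells exposed to compound for 40 hours; plate controls were DMSO alone for no effect and tamoxifen positive control for full effect; nearly all actives have a fitted effect of over 25% in size.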 The note with it: NIH 3T3 cell viability, qHTS; activity change, negative = cytotoxicity: at 92.2 µM (top of the series). A digest of the protocol: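 qHTS format; 40 hr compound exposure, 37 °C; CellTiter-Glo luminescence (cellular ATP) read-out after 20 min at RT. Decrease in ATP = cytotoxicity; AC50 from standard Hill fit.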
In general terms: In qHTS, concentration-response curves come from the screen itself.

Assay [3] has as its target Cytochrome P450 3A4 (Homo sapiens) (UniProt P08684). Nature of the assay: qHTS Assay for Inhibitors and Substrates of Cytochrome P450 3A4 (AID 884). Further: on the % scale 0 is the no-effect control and ±100 the full control effect; nearly all actives have a fitted effect of over 50% in size. The conditions noted are these: recombinant CYP3A4, Luciferin-PPXE luminescence; series mostly up to 57.1 µM. The gist of the method:
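Luminescent readout of luciferin produced by CYP3A4 (20 nM) dealkylation of Luciferin-PPXE, 25 uM (its KM). NADPH-driven reaction ran 60 min at RT after 10 min compound preincubation; data scaled to 57 uM ketoconazole as 100% inhibition.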

Assay [4] is described as follows: Cell Viability - LYMP2-005 (AID 967).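 Further: plate controls were DMSO only for no effect and 92 µM tetraoctylammonium bromide control for full effect.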 The conditions noted are these: LYMP2-005 lymphoblastoid cell viability; series mostly up to 92.2 µM. A digest of the protocol: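 Steps: seed 2500 LYMP2-005 cells/well, incubate 5 h at 37 C, add compound, incubate 24 h at 37 C, add CellTiter-Glo, wait 30 min at RT, read luminescence. Concentration-response data fitted to Hill equation for AC50.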

A short description of assay [5]: Cell Viability - LYMP2-022 (AID 987).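 Further: 0% = DMSO alone and full effect = tetraoctylammonium bromide at 92 µM; nearly all actives have a fitted effect of over 55% in size.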 The note with it: LYMP2-022 lymphoblastoid cell viability; series mostly up to 92.2 µM. A digest of the protocol:
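Luminescent ATP read-out (CellTiter-Glo, 30 min, RT) after 24 hr, 37 C compound exposure of 2500 human lymphoblastoid cells/well in complete medium. Cytotoxicity taken as concentration-dependent ATP loss; AC50 from standard Hill equation.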

A short description of assay [6]: Cell Viability - LYMP2-024 (AID 988).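 Further: plate controls were DMSO only for no effect and 92 µM tetraoctylammonium bromide for full effect; nearly all actives have a fitted effect of over 60% in size.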 The note with it: LYMP2-024 lymphoblastoid cell viability; series mostly up to 92.2 µM. The gist of the method:
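ATP-based luminescence (CellTiter-Glo, 30 min RT) after 24 h compound exposure at 37 C of 2500 lymphoblastoid cells/well; decrease in ATP taken as cytotoxicity. qHTS concentration-response fitted to standard Hill equation for AC50.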

Assay [7] is described as follows: Cell Viability - LYMP2-026 (AID 989). Further: on the % scale 0 is the no-effect control and ±100 the full control effect; nearly all actives have a fitted effect of over 50% in size. The conditions noted are these: LYMP2-026 lymphoblastoid cell viability, qHTS; series mostly up to 92.2 µM. A digest of the protocol: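 qHTS cytotoxicity: 2500 cells/well, 5 hr 37 C, compound 24 hr 37 C, CellTiter-Glo 30 min RT, luminescence. Tetraoctylammonium bromide positive control. AC50 via standard Hill fit.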
The target of assay [8] is Estrogen receptor (Homo sapiens) (UniProt P03372). Put plainly: qHTS assay for small molecule antagonists of estrogen receptor alpha signaling (AID 588513; active means well fitted curve in the direction sought with a large enough effect in the signal ratio, with a control signal flat, not every such curve was filed as active; the % refers to the signal ratio; further: on the % scale 0 is the no-effect control and ±100 the full control effect). The note with it: ER-alpha-UAS-bla HEK293, beta-lactamase ratio, antagonist mode; series mostly up to 76.9 µM. A digest of the protocol:
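Beta-lactamase reporter, antagonist mode, HEK 293 GripTite cells; 0.5nM E2 stimulus, 18 h, 37 C; CCF4 dye 2 h RT; fluorescence. IC50 and efficacy from Hill fits, normalized to E2 and DMSO.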

The target is the same in assay [9]. Put plainly: qHTS assay for small molecule agonists of estrogen receptor alpha signaling (AID 588514; calls by dose curve;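 further: 0% = vehicle only and 100% = reference agonist; nearly all actives have a fitted effect of over 70% in size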). The note with it: ER-alpha-UAS-bla HEK293, beta-lactamase ratio, 18 h; series mostly up to 76.8 µM. A digest of the protocol: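 Read-out: CCF4 fluorescence from a beta-lactamase reporter in ER-alpha-UAS-bla HEK 293 cells after 18 hrs of compound exposure at 37 C. Normalized to 20 nM 17-beta-estradiol (100%) and DMSO (0%).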

Assay [10] concerns the target Glucocorticoid receptor (Homo sapiens) (UniProt P04150). Nature of the assay: qHTS assay for small molecule agonists of glucocorticoid receptor signaling (AID 588532; active means well fitted curve in the direction sought with a large enough effect in the signal ratio, with a control signal flat; the % refers to the signal ratio;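 further: 100% = dexamethasone at 0.1 µM and 0% = DMSO only wells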). The conditions noted are these: HeLa MMTV-bla, beta-lactamase ratio, agonist, 18 h; stronger effect = higher value; percent of dexamethasone control, DMSO zero. The gist of the method:
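HeLa GRE-bla reporter cells; 18 h compound exposure at 37 C; 2 h CCF4 loading at room temperature; fluorescence at 460 and 530 nm; EC50 by Hill equation.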

Assay [11] is described as follows: qHTS assay for small molecule agonists of retinoid X receptor alpha signaling (AID 588544; calls by dose curve;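 on activation: 0% = DMSO basal wells and 100% = reference agonist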). The note with it: HEK293T RXRa-UAS-bla, beta-lactamase reporter, 18 h; 530 nm emission.
In assay [12] the target is Retinoic acid receptor RXR-alpha (Homo sapiens) (UniProt P19793). The description is as above. The conditions noted are these: HEK293T RXRa-UAS-bla, beta-lactamase reporter, 18 h; series mostly up to 76.7 µM.
Chain of Retinoic acid receptor RXR-alpha (Homo sapiens) (P19793 whole entry, looked up): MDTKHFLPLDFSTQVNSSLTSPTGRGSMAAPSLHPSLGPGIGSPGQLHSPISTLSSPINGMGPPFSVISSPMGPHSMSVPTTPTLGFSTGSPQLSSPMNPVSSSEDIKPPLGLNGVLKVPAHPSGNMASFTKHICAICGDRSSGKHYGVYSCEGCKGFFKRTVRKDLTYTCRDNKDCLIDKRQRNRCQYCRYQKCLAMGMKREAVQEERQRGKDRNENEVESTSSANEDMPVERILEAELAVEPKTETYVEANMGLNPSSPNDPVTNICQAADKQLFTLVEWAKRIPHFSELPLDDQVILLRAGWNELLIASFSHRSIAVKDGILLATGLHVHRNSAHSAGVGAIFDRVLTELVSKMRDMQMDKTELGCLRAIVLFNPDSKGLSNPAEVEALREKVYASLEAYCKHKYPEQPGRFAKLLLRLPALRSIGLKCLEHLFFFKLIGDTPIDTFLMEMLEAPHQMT
Assay [13] concerns the target Tumor necrosis factor (Homo sapiens) (UniProt P01375). Nature of the assay: qHTS assay to identify small molecules that stimulate Tumor Necrosis Factor-alpha (TNF-alpha) secretion (AID 651757; active means well fitted curve in the direction sought with a large enough effect in the signal ratio; the % refers to the signal ratio; further: 0% is about no effect). The conditions noted are these: Human cells, HTRF 665/615 ratio; series mostly up to 92.2 µM. A digest of the protocol: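 THP-1 cells, 3000/well; compound 17 hrs, 37 C; add cryptate/XL665 anti-TNF-alpha antibody pair; 3 hr RT; TR-FRET (HTRF) read of secreted TNF-alpha. Quantitative HTS format.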

Assay [14] in a line: Cellular Toxicity (caspase-3) N2a (AID 665).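 Further: compound exposure lasted 16 h at 37 °C before readout.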 The note with it: N2a cells, luminescence, normalized: DMSO 0%, 10 µM staurosporine 100%; at 92.2 µM (top of the series). A digest of the protocol: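 Luminescent Caspase-Glo 3/7 readout in N2a mouse neuroblastoma cells after 16 h compound exposure at 37 °C. Signal scaled to DMSO (basal) and 10 uM staurosporine (100%). Concentration-response fitted with Hill equation for AC50.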

The nature of assay [15]: qHTS assay for small molecule activators of the p53 signaling pathway (AID 651743; active means well fitted activation curve with a large enough effect in the signal ratio, not every such curve was filed as active; the % refers to the signal ratio; further: % of control where 0% means no effect). The note with it: HCT-116 p53RE-bla, beta-lactamase FRET ratio, 16 h; activation: stronger effect = higher value. The gist of the method: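 Reporter: beta-lactamase driven by p53 response elements, stably integrated in HCT-116 cells. Cells seeded at 4,000/well, 5 h preincubation, compound (DMSO) 16 h at 37 C; B/G FRET substrate 2 h RT; fluorescence intensity read.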

Here are results for 6 compounds from PubChem BioAssay (NCATS).

Several values for one entry are separate records, joined by “and”; a condition that tells them apart may be missing. Identical values can stand only once. Results filed as inconclusive are left out. Activity calls are given as the source filed them. Unless noted, the call rests on the fitted dose curve; in most records, active means well fitted curve in the direction sought with a large enough effect; inconclusive means small, poorly fitted or top-dose-only effect, or another doubt; inactive means no such curve, though single readings can be large; an effect the other way counts as inactive or inconclusive.

Chain of Tumor necrosis factor (Homo sapiens) (P01375 whole entry, looked up): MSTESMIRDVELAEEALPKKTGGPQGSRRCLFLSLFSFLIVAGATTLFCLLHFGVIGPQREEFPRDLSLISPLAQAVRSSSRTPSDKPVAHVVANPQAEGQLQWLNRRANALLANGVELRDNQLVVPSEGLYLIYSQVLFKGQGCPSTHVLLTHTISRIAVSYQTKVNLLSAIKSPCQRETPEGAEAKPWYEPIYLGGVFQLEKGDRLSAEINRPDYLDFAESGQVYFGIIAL
Chain of Cytochrome P450 3A4 (Homo sapiens) (P08684 whole entry, looked up): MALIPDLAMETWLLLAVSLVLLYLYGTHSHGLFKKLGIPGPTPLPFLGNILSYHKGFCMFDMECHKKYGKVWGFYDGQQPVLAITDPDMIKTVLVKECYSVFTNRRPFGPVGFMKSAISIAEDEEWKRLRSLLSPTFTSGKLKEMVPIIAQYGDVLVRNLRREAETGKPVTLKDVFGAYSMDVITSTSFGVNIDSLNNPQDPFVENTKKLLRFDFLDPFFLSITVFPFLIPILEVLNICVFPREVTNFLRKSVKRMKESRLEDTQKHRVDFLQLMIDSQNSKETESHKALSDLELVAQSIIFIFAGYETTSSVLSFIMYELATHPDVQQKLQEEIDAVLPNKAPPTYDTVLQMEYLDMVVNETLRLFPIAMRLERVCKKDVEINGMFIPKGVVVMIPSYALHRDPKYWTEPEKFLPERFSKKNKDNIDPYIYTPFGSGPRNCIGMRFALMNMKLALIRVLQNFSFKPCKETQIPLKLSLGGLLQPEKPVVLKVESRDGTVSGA
Chain of Glucocorticoid receptor (Homo sapiens) (P04150 whole entry, looked up): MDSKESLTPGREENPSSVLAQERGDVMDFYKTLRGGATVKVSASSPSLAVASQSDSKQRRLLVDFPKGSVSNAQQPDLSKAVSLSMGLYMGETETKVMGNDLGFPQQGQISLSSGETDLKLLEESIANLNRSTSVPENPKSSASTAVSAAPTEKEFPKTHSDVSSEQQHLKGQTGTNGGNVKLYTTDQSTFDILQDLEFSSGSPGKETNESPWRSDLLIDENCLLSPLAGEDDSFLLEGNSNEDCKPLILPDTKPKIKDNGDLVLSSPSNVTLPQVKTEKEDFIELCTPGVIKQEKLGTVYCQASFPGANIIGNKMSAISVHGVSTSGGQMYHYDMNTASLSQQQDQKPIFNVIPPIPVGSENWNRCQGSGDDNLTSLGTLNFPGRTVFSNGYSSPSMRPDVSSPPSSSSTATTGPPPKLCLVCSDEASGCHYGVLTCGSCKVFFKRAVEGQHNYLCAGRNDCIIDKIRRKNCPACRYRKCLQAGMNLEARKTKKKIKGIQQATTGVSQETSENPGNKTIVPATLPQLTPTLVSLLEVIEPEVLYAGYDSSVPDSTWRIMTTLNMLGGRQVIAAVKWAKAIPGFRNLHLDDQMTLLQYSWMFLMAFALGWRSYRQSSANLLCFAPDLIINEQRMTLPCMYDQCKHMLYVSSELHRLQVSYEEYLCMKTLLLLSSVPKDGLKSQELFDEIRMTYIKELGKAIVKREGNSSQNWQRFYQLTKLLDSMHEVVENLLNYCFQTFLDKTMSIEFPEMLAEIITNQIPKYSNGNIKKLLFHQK
Chain of Estrogen receptor (Homo sapiens) (P03372 whole entry, looked up): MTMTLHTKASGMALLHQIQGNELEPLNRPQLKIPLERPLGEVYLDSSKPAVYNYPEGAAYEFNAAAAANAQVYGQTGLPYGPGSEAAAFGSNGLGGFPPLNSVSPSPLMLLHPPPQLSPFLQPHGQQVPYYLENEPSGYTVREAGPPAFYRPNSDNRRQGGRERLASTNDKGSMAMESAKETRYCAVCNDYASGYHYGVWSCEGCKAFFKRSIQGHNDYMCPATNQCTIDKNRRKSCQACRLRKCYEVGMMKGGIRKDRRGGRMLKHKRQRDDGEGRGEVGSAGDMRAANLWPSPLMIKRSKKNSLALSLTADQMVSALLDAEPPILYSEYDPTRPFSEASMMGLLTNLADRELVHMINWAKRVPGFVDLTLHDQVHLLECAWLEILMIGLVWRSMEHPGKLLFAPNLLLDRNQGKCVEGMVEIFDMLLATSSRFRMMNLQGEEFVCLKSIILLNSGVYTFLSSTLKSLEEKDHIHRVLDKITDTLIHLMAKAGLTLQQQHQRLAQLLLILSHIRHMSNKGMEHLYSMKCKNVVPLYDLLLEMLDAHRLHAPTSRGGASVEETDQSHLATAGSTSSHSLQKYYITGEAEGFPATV

As to `NC(=S)Nc1ccccc1`, the Potency in assay [1] was > 92 µM (inactive). In addition, the activity change, negative = cytotoxicity in [2] is -8.44% (inactive) and 0.7% (inactive). For the same compound, the Potency result in [3], in [4], in assay [5], in assay [6], in assay [7] and in assay [8] was “inactive” in each case. Further, the Potency entry in assay [9] and in assay [12] was “inactive” throughout. In addition, the activation in assay [10] is 11.7% (inactive). Besides, the max response in assay [11] is -11.1% and -12.4% and -6.79%. The outcome in assay [13] was inactive.
As for `c1ccc2c(c1)CCCC2`, in assay [1], the Potency is > 92 µM (inactive). For the same compound, the activity change, negative = cytotoxicity in assay [2] is 9.7% (inactive). Moreover, in [14], the caspase-3 activation is 1.3% (inactive). In addition, the Potency entry in assay [3], in assay [4], in assay [5], in [6], in [7] and in assay [8] was “inactive” throughout. Further, the Potency result in [9] and in assay [12] was “inactive” each time. Moreover, the activation was 3.9% (inactive) in [10] and 2.11% (inactive) in assay [15]. For the same compound, the max response in assay [11] is -21.1%. The outcome in [13] was inactive.
For `O=NN(c1ccccc1)c1ccccc1`, the Potency in assay [1] is > 92 µM (inactive). Moreover, the activity change, negative = cytotoxicity in [2] was -6.8% (inactive). The caspase-3 activation in assay [14] was 0.181% (inactive). Besides, the Potency result in assay [3], in [4], in assay [5], in assay [6], in assay [7] and in assay [8] was “inactive” throughout. In addition, the Potency entry in assay [9] and in assay [12] was “inactive” throughout. For the same compound, the activation in [10] was -1.26% (inactive) and -2.24% (inactive); in assay [15], -0.087% (inactive) and -2.72% (inactive). Further, in assay [11], the max response is -13.1% and -6.23%. Besides, the outcome in assay [13] was inactive.
`CCCCOCCOP(=O)(OCCOCCCC)OCCOCCCC`: the Potency in [1] was > 92 µM (inactive). The activity change, negative = cytotoxicity in assay [2] is -4.02% (inactive). In assay [14], the caspase-3 activation was -1.18% (inactive). Moreover, the Potency result in [4], in assay [5], in assay [6], in assay [7], in [8] and in assay [9] was “inactive” throughout. Also, the Potency entry in assay [12] is “inactive”. In addition, the activation was 0.713% (inactive) and -16.4% (inactive) in assay [10]; -1.25% (inactive) and 0.739% (inactive) in assay [15]. Besides, the max response in [11] is -10.8% and -2.33%.
Regarding `C=CC(=C)C`, the Potency in assay [1] is > 92 µM (inactive). In addition, the activity change, negative = cytotoxicity in assay [2] was -9.16% (inactive). Besides, the caspase-3 activation in assay [14] was -1.13% (inactive). Moreover, the Potency entry in assay [3], in assay [4], in assay [5], in assay [6], in assay [7] and in assay [8] was “inactive” each time. The Potency result in assay [9] and in [12] was “inactive” throughout. Besides, the activation in assay [10] was -4.98% (inactive); in assay [15] it was -2.92% (inactive). Moreover, in assay [11], the max response was determined as 8.28%. Moreover, the result in assay [13] was inactive.
`CCSC(=O)Cl`: the Potency in [1] is > 92 µM (inactive). In [2], the activity change, negative = cytotoxicity is -9.03% (inactive). The caspase-3 activation in assay [14] is -2.14% (inactive). The Potency entry in assay [3], in assay [4], in assay [5], in [6], in [7] and in [8] was “inactive” in each case. In addition, the Potency entry in assay [9] and in [12] was “inactive” throughout. In addition, the activation in assay [10] was 17.3% (inactive); in assay [15] it was -1.99% (inactive). Further, the max response in assay [11] is -20.5%. Also, the outcome in assay [13] was inactive.
